High-throughput results deposited in PubChem by several laboratories.
EP2 mod = modulates human prostaglandin E2 receptor EP2 signaling; P43116; EP2-expressing cells, cAMP HTRF FRET, PGE2 co-stimulation; induction, % at 25 µM; 260,000 compounds, 0.83% hits;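 active = compounds whose cAMP rise, as percent of the full-agonist control response, exceeds 60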;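 note: rat C6 glioma line stably carrying human EP2 under a CMV promoter; the protocol text gives 20 µM as final concentration; 100% = response of wells given 1 µM PGE2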
Target sequence (P43116 whole entry, looked up): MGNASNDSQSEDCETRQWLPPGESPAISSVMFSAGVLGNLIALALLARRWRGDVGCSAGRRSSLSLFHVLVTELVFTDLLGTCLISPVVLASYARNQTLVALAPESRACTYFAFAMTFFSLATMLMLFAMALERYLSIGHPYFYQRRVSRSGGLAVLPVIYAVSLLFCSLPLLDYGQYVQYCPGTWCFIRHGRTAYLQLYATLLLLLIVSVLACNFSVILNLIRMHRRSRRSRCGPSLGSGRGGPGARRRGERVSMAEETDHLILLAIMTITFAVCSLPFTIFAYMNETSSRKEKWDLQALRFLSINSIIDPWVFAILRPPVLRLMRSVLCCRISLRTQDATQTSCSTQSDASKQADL
EP2 antag = blocks the human prostaglandin E2 receptor EP2 | inhibition, % at 25 µM | C6 glioma cells expressing human EP2, cAMP TR-FRET; cells stimulated with saturating PGE2 | 260,000 compounds, 0.52% hits | P43116;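 active = percent inhibition above 40 after rounding to a whole number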;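 note: rat C6 glioma host cells with rolipram phosphodiesterase inhibitor present; the protocol text gives 20 µM as final concentration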
Arbovirus inh = arbovirus infection inhibition; 200,000 compounds, 0.37% hits; inhibition, % at 10 µM; AID 1251; arbovirus infection cell-based antiviral screen; in the data active = inhibition above about 30%
p97 ATPase inh = inhibitors of human p97 ATPase; P55072; recombinant p97 ATPase, Kinase-Glo ATP luminescence, 3 h; inhibition, % at 8 µM; 220,000 compounds, 0.42% hits; AID 1481; in the data active = inhibition above about 15%;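 note: 0% = DMSO vehicle and 100% = wells lacking enzyme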
Hck-Nef inh = blocks Nef-activated human Hck kinase; P08631; Recombinant Hck-YEEI plus Nef, Z-Lyte FRET kinase assay; inhibition, % at 20 µM; 220,000 compounds, 0.68% hits;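 active = Hck-Nef kinase inhibition above about 50%, limit read from the data; inactive = inhibition below that limit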;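 note: 0% = DMSO with Hck plus Nef and 100% = Hck alone without Nef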
Starred values were filed as active, the others as inactive; . = no result shown; ! = not confirmed by another sample. Only some compounds are listed: those with a hit (about 2.4% of all), similar ones and a draw of the others.

SMILES	EP2 mod	EP2 antag	Arbovirus inh	p97 ATPase inh	Hck-Nef inh
C=CCn1c(N2CCC(C(=O)Nc3ccc4c(c3)OCO4)CC2)nc2ccccc21	-2	.	.	.	.
Cc1ccccc1CN1CCSc2sccc2C1=O	62*	1	-3	2	19
CCCCCn1c(Sc2nc3ccccc3s2)nc2c1c(=O)[nH]c(=O)n2C	63*	7	-9	-11	-1
CCC(CN1CCN(C)CC1)NC(=O)Cc1ccc2c(c1)CCC2 (stereo unspecified)	-33	46*	.	.	.
CCn1c(CNc2cccc(Cl)c2)nnc1SCC(=O)OC(C)C	-25	19	.	.	.
COCCNc1oc(/C=C/c2ccccc2)nc1C#N	-36	10	.	2	67*
COc1ccc(C(=O)c2no[n+]([O-])c2C(=O)c2ccc(OC)cc2)cc1	-1	65*	15	2	1
O=C(Cn1nc2n(Cc3ccccc3F)c3ccccc3n2c1=O)N1CCCC1	1	.	.	.	.
Cc1cc(=O)oc2c3c4c(cc12)OCCN4CCC3	-13	11	0	1	72*
O=C(Nc1ccc(S(=O)(=O)N2CCOCC2)cc1)c1ccc([N+](=O)[O-])o1	-43	49*	.	3	15
O=C(COc1ccc(CNC2(c3cccc(F)c3)CC2)cc1)N1CCOCC1	-45	9	.	.	.
Cc1ccc(S(=O)(=O)/N=C2/C=C(Sc3ncn[nH]3)C(=O)c3ccccc32)cc1	-70	126*	-44	23*	5
Cc1cc(CN2CCCCC2)c(O)c(CN2CCCCC2)c1	31	59*	.	.	.
Cc1ccc(C(=O)c2ccc([N+](=O)[O-])cc2)cc1	-6	11	-2	2	2
CN(C)CCCN1CCC2(CCC(C(C)(C)C)CC2)CC1	22	51*	.	.	.
Cc1ccc(S(=O)(=O)C(C#N)c2nc3ccccc3nc2N2CCCC2)cc1 (stereo unspecified)	37	15	-6	20*	7
C/C(=N\NC(=O)COc1ccc([N+](=O)[O-])cc1)C(C)(C)C	14	2	81*	-1	-5
CCN(C(=O)C1CC1)c1nc(-c2cc(OC)ccc2OC)cs1	65*	9	.	.	.
Cc1csc(NC(=O)c2sc3nc(-c4cccs4)ccc3c2N)n1	-48	64*	-6	1	-4
CCc1nn(CC(=O)NCCc2ccccc2)c(=O)c2cc3sccc3n12	-44	.	.	.	.
COC(=O)CSc1nc2c(c(-c3ccco3)c1C#N)CCCC2	46	22	-1	-5	0
CCC(CN1CCC(C)CC1)NC(=O)Cc1ccc2c(c1)OCCO2 (stereo unspecified)	9	8	.	.	.
Cc1cc2c(C)ccc(C)c2nc1SCC(=O)Nc1c(C)cccc1C	-1	7	.	.	.
CC1(C)S[C@H]2[C@H](NC(=O)Cc3ccccc3)C(=O)N2[C@@H]1C(=O)O	19	49*	.	.	.
Cc1cc2cccc(C)c2nc1SCC(=O)NC(C)(C)C	51	9	.	.	.
SMILES	EP2 mod	EP2 antag	Arbovirus inh	p97 ATPase inh	Hck-Nef inh
Cc1cc(-c2ccc(Br)s2)nc(-n2cccc2)n1	49	23	24	5	-11
COC(=O)N1N=C(c2ccccc2)CC1(O)C(F)(F)F (stereo unspecified)	-18	12	5	-1	1
CC(=O)NC(c1cccc([N+](=O)[O-])c1)c1c(OC(C)=O)ccc2ccccc12 (stereo unspecified)	12	11	6	-4	7
O=C(CCSc1nc(-c2ccc3c(c2)OCO3)cc(C(F)(F)F)n1)Nc1ccc(O)cc1	-114	10	.	.	.
CC1CC(C)CN(c2nc(NCc3ccco3)nc(N)c2[N+](=O)[O-])C1 (stereo unspecified)	50	8	33*	-3	3
CCCC(c1nnnn1C1CCCC1)N1CCN(C)CC1 (stereo unspecified)	12	9	.	.	.
Cc1[nH][nH]c(=O)c1C(c1c(C)[nH][nH]c1=O)c1cn(Cc2cccc3ccccc23)c2ccccc12	25	14	-18	27*	0
Cc1c2cccc(Sc3ccccc3)c2c2c3c(cccc13)[S+](c1ccccc1)C2 (stereo unspecified)	25	42*	.	.	.
O=C(/C=C/c1ccccc1)NC(=S)Nc1ccc2c3c(cccc13)CC2	7	7	-16	7	1
CC(=O)OCC1=C(C(=O)O)N2C(=O)[C@@H](NC(=O)Cc3cccs3)[C@H]2SC1	18	12	3	-3	15
Cc1ccc(CSc2nnc(NC(=O)C3COc4ccccc4O3)s2)cc1 (stereo unspecified)	-6	.	56*	-1	0
Cc1cccc(N2CCN(C(=O)Cn3sc4nc(C)cc(C)c4c3=O)CC2C)c1 (stereo unspecified)	-10	121*	-39	5	1
Cc1c(Cl)sn(-c2ccc(Cl)cc2)c1=O	-59	117*	-27	6	-107
CN1[C@@H](C(=O)Nc2ccc3c(c2)OCO3)C[C@@H](c2cccs2)NS1(=O)=O	3	.	.	.	.
CCOC(=O)C1CCN(c2nc(C)cc(C)c2C#N)CC1	4	8	-2	-3	7
COC(=O)c1cc(NC(=S)NCc2ccc(Cl)cc2)cc(C(=O)OC)c1	-14	10	32*	3	2
CN1CC=C(/C=C/c2ccc(Cl)cc2)CC1	-45	.	.	.	.
COc1ccccc1CNC(=O)c1csc(Cc2ccc(Cl)cc2)n1	62*	15	-12	-5	0
CCOC(=O)CSc1nc2ccc(Nc3nc(N4CCOCC4)nc(N4CCOCC4)n3)cc2s1	-34	72*	1	3	13
CC1(C(=O)Nc2cccc3ccccc23)Cc2ccccc2C(=O)O1 (stereo unspecified)	-53	5	.	.	.
CCOC(=O)c1nc2nc(-c3cccs3)cc(C(F)(F)F)n2n1	-6	2	1	2	9
CCOC(=O)CSc1nc(-c2ccccc2)nc2ccc(F)cc12	55	5	4	-6	-1
Cc1ccc(-n2nc(C)c(NC(=O)CCl)c2C)cc1	0	5	35*	6	3
CCCCCOc1ccc(CSC(=N)N)cc1[N+](=O)[O-]	-28	46*	-42	-8	0
O=C(c1cccs1)N(CC1CCCO1)c1nc(-c2ccccc2)cs1 (stereo unspecified)	58	4	9	-2	0
COc1ccc2c(c1OC)C(=O)O[C@@H]2[C@H]1c2c(cc3c(c2OC)OCO3)CCN1C	61*!	10	-8	2	-4
O=C(CN(c1ccc(F)cc1)S(=O)(=O)c1ccc2c(c1)OCCO2)N1CCCCC1	-18	5	.	.	.
Cc1cc(C)c(O)c(Cc2cccc(Cc3cc(C)cc(C)c3O)c2O)c1	23	36	.	.	.
O=C(/C=C/c1ccco1)NC(=S)Nc1ccccc1Cl	-23	12	.	.	.
Cn1cc(C(=O)CN2CCC(O)(c3ccc(C(F)(F)F)cc3)CC2)c2ccccc21	-53	7	.	.	.
